Source: PubChem (National Center for Advancing Translational Sciences (NCATS))
NS1 inh: inhibitors of influenza NS1 protein function. Potency, µM (highest dose often 46.1 µM). hit rate 0.4% among 270,000; further: actives are rising curves; nearly all actives have a fitted effect of over 50% in size
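Recovery from NS1-induced slow growth read by OD600 in budding yeast switched to galactose assay medium (pH 6.0, -URA) at 1:100 dilution. Compound 23 nl per well; the matching strain lacking NS1 serves as control.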
SARS PLP yeast: blocks SARS-CoV papain-like protease in a yeast assay | AID 485353 | S. cerevisiae expressing SARS-CoV PLpro, growth rescue | Potency, µM (highest dose often 32.9 µM), actives largely listed as activators | hit rate 0.19% among 330,000; further: nearly all actives have a fitted effect of over 55% in size
Pf growth 96h: P. falciparum growth inhibition at 96 hours. hit rate 6.9% among 320,000. P. falciparum luciferase reporter growth, 96 h. Potency, µM (titrated, usually from 28.7 µM), actives largely listed as inhibitors. AID 504834; active means well fitted inhibition curve with a large enough effect; inconclusive means small, poorly fitted or top-dose-only effect, or another doubt; inactive means no such curve, though single readings can be large or run the other way
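Erythrocytes infected with luciferase-expressing P. falciparum were dispensed at 2% hematocrit and 0.05% parasitemia (final), then incubated with compounds 96 hours at 37 C in 5% CO2. Luminescence after detection reagent addition reported growth.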
Cycloheximide cs: counter-screen hit for Shiga toxin inhibitors, cycloheximide | cell reporter, cycloheximide protein synthesis inhibition counterscreen | max response, % | hit rate 12% among 300,000 | AID 2314; in the data active means max response mostly above about 13%, no sharp cut-off; inactive means mostly below about 14%; further: read at 38.3 µM for the half of the compounds with a filed dose
Shiga toxin inh: Shiga toxin inhibition; Vero cells, Shiga toxin protein synthesis inhibition reporter; inhibition, % at 38.7 µM; hit rate 9.2% among 290,000; AID 2315; in the data active means inhibition mostly above about 28%, no sharp cut-off; inactive means mostly below about 43%
Pf growth 48h: P. falciparum growth inhibition at 48 hours (one generation); P. falciparum luciferase growth in erythrocytes, 48 h; Potency, µM (doses to about 28.7 µM), actives largely listed as inhibitors; hit rate 5.9% among 310,000; active means well fitted inhibition curve with a large enough effect; inconclusive means small, poorly fitted or top-dose-only effect, or another doubt; inactive means no such curve, though single readings can be large or run the other way
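Erythrocytes infected with P. falciparum carrying an integrated firefly luciferase reporter (2% hematocrit, 0.1% parasitemia final) were exposed to compounds in RPMI 1640 with 0.5% Albumax at 37 C, 5% CO2. Growth inhibition was scored as reduced luminescence.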
A number is an active result; - = inactive; ? = inconclusive; . = no result shown. Compounds with a hit are over-represented: about 21% of the library has one in this group of screens. Unless noted, the call rests on the fitted dose curve.

SMILES	NS1 inh	SARS PLP yeast	Pf growth 96h	Cycloheximide cs	Shiga toxin inh	Pf growth 48h
CNc1ccc(/C=C2\COc3ccccc3C2=O)cc1[N+](=O)[O-]	-	-	-	-	-	.
O=C(COC(=O)COc1ccc(Cl)cc1Cl)NC1CCCCCC1	.	-	?	.	.	-
Nc1nc(NCCCN2CCOCC2)nc(NCc2ccccc2)c1[N+](=O)[O-]	-	-	?	-	-	?
O=[As](O)(O)c1ccc2nc3cc([As](=O)(O)O)ccc3nc2c1	-	.	.	.	.	.
CC(=O)Nc1ccc(N=Nc2c(C)[nH]n(C(N)=S)c2=O)cc1	.	-	?	33.8	87.8	-
O=S(=O)(NCc1ccccn1)c1ccc(Cl)c(C(F)(F)F)c1	-	-	-	-	-	-
O=C(/C=C/c1ccc2c(c1)OCO2)NCC1CCCO1 (configuration not stated)	.	-	-	36.9	63.2	-
CCOC(=O)C(=O)CC(=O)c1ccc2c(c1)OCCO2	-	-	?	30	-	-
CC1CCc2c(sc(/N=C/c3cccnc3)c2C(N)=O)C1 (configuration not stated)	-	-	?	16	-	-
COc1ccc(C(=O)/C=C/C(=O)N(Cc2ccccc2OC)C(C(=O)NC2CCCCC2)c2ccncc2)c(O)c1 (configuration not stated)	-	-	-	-	-	11.7µM
COCCOCCn1c(/C=C/c2ccccc2)nc2ccccc21	-	-	-	20	-	-
COc1cc([N+](=O)[O-])ccc1NC(=O)Nn1cnnc1	-	-	13µM	-	-	-
O=C(Cc1ccccc1)Nc1ccc(N2CCOCC2)cc1	-	-	?	28	46	-
Cc1ccc(-c2nnc(Nc3ccc(CC(N)=O)cc3)c3ccccc23)cc1S(=O)(=O)NCCO	-	-	-	-	-	6.6µM
S=C(NCc1ccncc1)Nc1cc(Cl)cc(Cl)c1	-	-	-	-	-	13.1µM
O=C(Cn1cnc2ccccc21)N/N=C/c1ccccn1	-	-	-	-	-	-
O=S(=O)(NCc1csc(-c2cccs2)n1)c1ccccc1	-	-	-	6.7	-	-
Nc1cccc2c1C(=O)N(C(=O)/C=C/c1cccc(Br)c1)C2=O	-	-	-	40	43	-
CCCc1cc2c(=O)c(-c3ccccn3)coc2cc1OC	-	-	-	44.5	90.1	-
c1ccc(COc2ccc(-c3csnn3)cc2)cc1	-	-	-	60.4	60.5	-
CCOC(=O)c1nn(-c2ccc3c(c2)OCO3)cc1O	-	-	-	42.6	107.8	-
CC(OC(=O)/C=C/c1ccc2ccccc2n1)C(=O)N(C)c1ccccc1 (configuration not stated)	.	-	-	.	.	?
CCOc1ccccc1NC(=O)Cn1[nH]c(=O)c2ccccc2c1=O	.	-	-	-	-	-
CC(OC(=O)c1ccco1)C(=O)NCc1cccs1 (configuration not stated)	-	-	12µM	-	-	-
CN(CC(=O)Nc1cccc(F)c1)C(=O)c1ccc2c(c1)OCCO2	.	-	-	.	.	-
SMILES	NS1 inh	SARS PLP yeast	Pf growth 96h	Cycloheximide cs	Shiga toxin inh	Pf growth 48h
COc1cccc(CNC(=O)Cn2cccc2C(=O)c2ccccc2C)c1	-	-	?	21	-	-
COc1cc(-c2nnc(SC(C)C(=O)Nc3c(C)n(C)n(-c4ccccc4)c3=O)o2)cc(OC)c1OC (configuration not stated)	-	-	.	-	-	-
CN(CCCC1CCCC1)C(=O)c1cc(COc2ccc(F)cc2F)on1	-	-	-	22.0	58.1	-
Cc1csc(CNC(=O)c2ccc(OC3CCN(CCc4ccccc4)CC3)cc2)n1	-	-	-	-	-	?
Cc1ccc(C2NC(=O)Cc3ccccc32)cc1 (configuration not stated)	-	-	-	-	-	.
Cc1csc(SCC(=O)Nc2ccc(F)cc2Cl)n1	.	-	.	.	.	.
Cc1cc(Cl)ccc1OCC(=O)OCC(=O)NC1CCCC1	.	-	-	.	.	-
CC(Oc1ccc(-c2nccc(-c3ccccn3)n2)cc1)C(=O)NN (configuration not stated)	?	-	-	-	-	-
COc1cccc(CN(CC2CCCO2)C(=O)c2cc3ccccc3oc2=O)c1 (configuration not stated)	-	-	-	43.7	77.3	-
C/C(=N\Nc1nc(C)cc(-c2ccccc2)n1)c1ccc(O)cc1	-	-	-	20.7	26.3	?
COCCn1c(SCC(=O)Nc2ccc(Cl)cn2)nnc1-c1ccncc1	.	-	?	-	-	-
COc1cccc(NC(=O)CSc2nnc(-c3cc(C)n(-c4ccccc4)c3C)o2)c1	-	-	10.4µM	48.3	101.2	-
COCCN(C(=O)CSCC(=O)Nc1cccc(C)c1)c1c(N)n(Cc2ccccc2)c(=O)[nH]c1=O	.	-	-	.	.	-
